Assay outcomes from PubChem.
FBW7 act = human FBW7 E3 ligase activation, primary screen; AID 1259310; 0.13% of 650,000 active; AlphaScreen FBW7–phospho-cyclin E peptide binding, activator screen; normalized activity (activation), % at 26.1 µM; Q969H0; in the data active means normalized activity above about 1.9%;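 further: purified mutant Fbw7 with reduced substrate affinity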
GPR151 activ = activators of human GPR151. 1% of 650,000 active. Q8TDV0. AID 1508602. PathHunter beta-arrestin GPR151 cells, luminescence. activation, % at 11.2 µM; in the data active means activation above about 4.9%
TEAD-YAP block = TEAD-YAP interaction inhibition. HEK-TIYL cells, TEAD-Gal4/YAP UAS-luciferase luminescence. inhibition, % at 9.12 µM. 1.4% of 640,000 active. AID 1259422; in the data active means inhibition above about 32%
MITF primary = blocks human microphthalmia-associated transcription factor; O75030; AlphaScreen MITF homodimerization, bead proximity signal; inhibition, % at 2.6 µM; 0.91% of 650,000 active; in the data active means inhibition above about 50%
Target sequence (O75030 whole entry, looked up): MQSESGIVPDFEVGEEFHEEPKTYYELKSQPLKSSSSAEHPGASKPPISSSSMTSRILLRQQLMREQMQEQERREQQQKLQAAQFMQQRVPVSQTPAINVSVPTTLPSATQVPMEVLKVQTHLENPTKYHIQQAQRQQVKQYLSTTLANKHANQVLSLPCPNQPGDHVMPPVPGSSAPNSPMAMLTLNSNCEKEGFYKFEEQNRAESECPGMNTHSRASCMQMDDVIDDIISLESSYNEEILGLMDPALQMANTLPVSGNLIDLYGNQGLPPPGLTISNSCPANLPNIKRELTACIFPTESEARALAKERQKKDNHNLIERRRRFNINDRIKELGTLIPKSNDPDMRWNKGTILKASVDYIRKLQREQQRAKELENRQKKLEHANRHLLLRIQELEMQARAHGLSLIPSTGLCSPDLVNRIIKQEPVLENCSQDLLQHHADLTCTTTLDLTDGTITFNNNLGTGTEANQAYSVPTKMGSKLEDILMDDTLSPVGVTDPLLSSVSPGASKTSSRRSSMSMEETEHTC
Large screens that a line does not name were inactive. This is a sample that favours compounds with a hit; in the whole collection about 3.5% have one here.

CC(=O)c1cccc(NC(=O)NNC(=O)c2ccccc2I)c1	none
CCOc1cc(/C=C2/SC(=Nc3ccccc3)NC2=O)ccc1OCc1ccc([N+](=O)[O-])cc1	none
O=C(CSc1nnc(SCC(=O)N2CCOCC2)s1)N1CCOCC1	none
O=C(Nc1ccc(F)c(F)c1)c1ccc(F)c(S(=O)(=O)N2CCCc3ccccc32)c1	TEAD-YAP block 43
COC(=O)c1ccc(S(=O)(=O)N2CCCc3ccccc32)cc1	TEAD-YAP block 62
COc1ccccc1C1CC(=O)N2C(=C1C#N)SCC2(O)c1ccc(F)cc1 (configuration not stated)	none
CCOc1cccc(/C=N/NC(=O)c2cccs2)c1O	TEAD-YAP block 50
CN(C)c1ccc(CC(=O)c2nc3ccccc3s2)cc1	TEAD-YAP block 34
O=C(N/N=C/c1ccccc1O)C(=O)Nc1ccccn1	MITF primary 61
COc1cc(Nc2nc3c(NCCO)ncnc3n2C(C)C)cc(OC)c1OC	none
O=C(CCCCC(=O)N/N=C/c1ccccc1O)N/N=C/c1ccccc1O	TEAD-YAP block 40
Cc1ccc(-c2n[nH]c(=S)n2/N=C\c2ccc(O)c(O)c2)cc1	none
COc1cccc(/C=N/NC(=O)c2cc(Br)ccc2OC(C)C)c1O	TEAD-YAP block 78.5
CSc1nc2sccn2c(=O)c1C(=O)NCC(F)(F)F	none
COc1ccc(OC)c(CNc2ncc(-c3cccc(Br)c3)n2C)c1	TEAD-YAP block 43
N#Cc1sc2nccc(Nc3ccccc3)c2c1N	TEAD-YAP block 34
COc1cc(OC)cc(C(=O)c2c(N)sc3c2CCC(C)C3)c1 (configuration not stated)	TEAD-YAP block 54
CC(=O)Oc1ccc(C2Nc3c(C(=O)O)cccc3C3C=CCC32)cc1 (configuration not stated)	MITF primary 66
O=C1C(Cl)=C(Nc2ccccc2O)C(=O)N1c1ccc(I)cc1	none
O=C(N/N=C/c1cc(Cl)cc(Br)c1O)c1cccnc1	TEAD-YAP block 78.5, MITF primary 64.4
CCc1c(Cc2[nH]c(C)c(C(C)=O)c2C)[nH]c(C(=O)O)c1C	FBW7 act 15
N#CCSc1nc2cc(C(=O)N3CCCC3)ccc2c(=O)n1-c1ccccc1	none
CC(C)c1ccc(NC(=O)C2C3C=CC4(O3)C2C(=O)N(CCCN2CCN(C)CC2)C4C(=O)NC2CCCCC2)cc1 (configuration not stated)	none
O=C(CN1CCC(c2ccc(F)cc2)CC1)N1CCCCC1	none
O=C(Nc1ccc(Oc2ccccc2)cc1)c1ccc(F)c(S(=O)(=O)N2CCN(C3CCCCC3)CC2)c1	TEAD-YAP block 42
C/C=C/Cn1c(=O)c2c(nc3n2CCCN3c2cc(C)ccc2OC)n(C)c1=O	none
CCOc1cccc(/C=N/NC(=O)c2cccnc2)c1O	MITF primary 70
Cc1cc(Cn2cnc3ccccc32)c(C)cc1Cn1cnc2ccccc21	TEAD-YAP block 36
O=C(Nc1nc2ccccc2[nH]1)c1ccccc1F	TEAD-YAP block 89
O=C(O)CCCCCNC(=O)COc1ccc(Cl)cc1Cl	TEAD-YAP block 69
Cn1c(SCC2CCCO2)nnc1-c1ccccc1O (configuration not stated)	TEAD-YAP block 61
O=C(NCCc1ccc(O)cc1)c1ccnc(N2CCN(c3ccccn3)CC2)c1	TEAD-YAP block 45.5
CC(C(=O)N/N=C/c1ccccc1O)n1nnc2ccccc21 (configuration not stated)	none
Oc1ccccc1/C=N\Nc1ncc(F)c(N2CCOCC2)n1	MITF primary 88
CCN(Cc1ccccc1)C(=O)Nc1ccc(-c2cn[nH]c2)cc1OCCN1CCCC1	none
COc1ccc(-c2nc(NCc3ccccc3)c3ncn(-c4ccccc4)c3n2)cn1	none
CNC(=O)c1cc(F)ccc1Nc1cc(Nc2ccc3c(c2)NC(=O)C3)ncc1C(F)(F)F	TEAD-YAP block 39
Cc1cc(/C=C(\C#N)c2nc3ccccc3[nH]2)c(C)n1-c1ccc(F)cc1	TEAD-YAP block 71
COc1ccc(C(=O)c2sc3nc(C)ccc3c2N)cc1OC	TEAD-YAP block 33
O=c1[nH]nc(SCc2cccc(Oc3ccccc3)c2)c(=S)[nH]1	none
CCOC(=O)c1ccc(NC(=O)CCSc2ccc(C)cc2)cc1	none
O=C1NN(c2ccccc2)C(=O)/C1=C/c1ccc(OC(=O)c2ccco2)c(Cl)c1	none
COc1ccc(N2C(N)=C(C#N)C(c3ccc(F)cc3)C3=C2CCCC3=O)cc1 (configuration not stated)	TEAD-YAP block 51
O=C(N/N=C/c1cccc([N+](=O)[O-])c1O)c1cccs1	MITF primary 73
CN(C)CCN1CCN(c2ccnc3cc4ccccc4cc23)CC1	TEAD-YAP block 44
OCc1ccc(-c2cnc3ccc(NC4CCC(O)CC4)nn23)cc1 (configuration not stated)	TEAD-YAP block 51
COc1ccc(/C=C2\SC(=Nc3cccc4ccccc34)NC2=O)c(OC)c1	TEAD-YAP block 59
Cc1cc(C)n(CCNC2CCN(c3cccc(NC(=O)CC4CCCC4)c3)CC2)n1	TEAD-YAP block 42
O=C(c1ccccc1)N1CCN(C(=O)c2ccncc2)CC1	none
COc1cc(/C=c2/sc3nc4ccccc4n3c2=O)cc(OC)c1OC(C)=O	none
CC(C)(C)c1ccc(C(=O)NCCOc2ccccc2F)cc1	TEAD-YAP block 59
NNC(=O)c1cc(-c2ccccc2)n(-c2ccccc2)n1	none
O=C(O)CCCN1C(=O)CSC1=S	TEAD-YAP block 57.3
COc1cccc(-c2ocnc2C(=O)NCCc2ccco2)c1	none
Cc1cccc(C(=O)Nc2cc(C)nn2-c2nc(C)cc(=O)[nH]2)c1	none
Oc1c(C(Nc2cccc(C(F)(F)F)c2)c2cccnc2)ccc2cccnc12 (configuration not stated)	MITF primary 65
Cc1ccc2c(c1)sc(=NC(=O)c1cccs1)n2C	TEAD-YAP block 74
CC(C)(C)SCCNC(=O)CSc1ccc(Cl)cc1	none
O=S(=O)(NC1c2cccc3cccc(c23)C1N1CCN(C(=S)Nc2ccccc2)CC1)c1ccc(Cl)cc1 (configuration not stated)	FBW7 act 2.4
COc1ccc2cc(-c3nc4ccccc4[nH]3)c(=Nc3ccc(F)cc3)oc2c1	TEAD-YAP block 76
CSc1nnc(Cc2ccc([N+](=O)[O-])cc2)o1	none
COC(=O)c1ccc(Nc2nc(NCc3ccco3)c3ccccc3n2)cc1	TEAD-YAP block 75
CCOC(=O)c1c(Cl)nc(Cl)c(Cl)c1Nc1ccc(OC)cc1	TEAD-YAP block 47
CCC1=C[C@H]2CN(C1)Cc1c([nH]c3ccccc13)[C@@](C(=O)OC)(c1cc3c(cc1OC)N(C)[C@H]1[C@@](O)(C(=O)OC)[C@H](OC(C)=O)[C@]4(CC)C=CCN5CC[C@]31[C@@H]54)C2	TEAD-YAP block 56
COc1c(C)cc(S(=O)(=O)Nc2ccc3c(c2)N(C(=O)C2CC2)CC3)cc1C	TEAD-YAP block 43.1
Nc1ccc(-c2nc3ccc(N)cc3[nH]2)cc1	none
O=C1NC(=Nc2ccc(Br)cc2)SC1Cc1cccc(C(F)(F)F)c1 (configuration not stated)	none
